Rows were chosen to be rich in hits. Some 6% of all compounds tested hit in one or more screens of this group.
DRD3 antagonist = antagonists of human D3 dopamine receptor | actives 2.5% (n = 360,000) | P35462 | D3R cells, DiscoveRx beta-arrestin luminescence, antagonist mode; stronger effect = lower value | max response, negative = inhibition, % | AID 652054; in the data active means max response below about -50%; inconclusive means no clear call, values can overlap the other calls; further: on the % scale 0 is the no-effect control and ±100 the full control effect
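Cells plated overnight at 1500 cells/well, then exposed to library compounds with dopamine controls for 90 minutes at 37 degrees C. DiscoveRx reagent added for 30–60 minutes at room temperature; luminescence read, quantitative HTS format.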
D1 PAM = potentiators of human D1 dopamine receptor | P21728 | HEK293 TREx D1 cells, calcium flux, dopamine EC20 potentiation | potentiation, % at 10 µM | actives 0.036% (n = 360,000); in the data active means potentiation above about 30%; further: 0% is about no effect
Target sequence (P21728 whole entry, looked up): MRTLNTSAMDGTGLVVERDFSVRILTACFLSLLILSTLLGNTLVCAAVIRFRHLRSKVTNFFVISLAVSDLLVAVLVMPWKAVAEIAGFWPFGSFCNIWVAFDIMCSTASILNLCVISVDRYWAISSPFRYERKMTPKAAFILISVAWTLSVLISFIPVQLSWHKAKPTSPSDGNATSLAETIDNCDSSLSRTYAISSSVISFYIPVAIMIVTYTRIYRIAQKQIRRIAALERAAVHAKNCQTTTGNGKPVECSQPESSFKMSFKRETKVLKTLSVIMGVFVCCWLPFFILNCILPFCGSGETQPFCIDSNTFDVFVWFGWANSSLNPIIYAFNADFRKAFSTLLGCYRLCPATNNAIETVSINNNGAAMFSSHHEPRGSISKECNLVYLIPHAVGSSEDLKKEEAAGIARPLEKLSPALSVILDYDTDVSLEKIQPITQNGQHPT
D1 antag = human D1 dopamine receptor antagonism. P21728. HEK293 TREx D1 cells, calcium flux, dopamine EC80; stronger effect = lower value. activity change, negative = inhibition, % at 10 µM. actives 3.2% (n = 360,000); in the data active means activity change below about -30%; further: on the % scale 0 is the no-effect control and ±100 the full control effect
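Compound effects on dopamine-evoked calcium signalling were measured in tetracycline-induced HEK293 Trex D1 cells. Dopamine at EC80 followed a 180 s compound pre-read, and fluorescence was tracked kinetically for 180 s more.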
DRD3 agonist = activates the human D3 dopamine receptor | P35462 | max activation, % | D3R DiscoveRx beta-arrestin cells, luminescence, 90 min | actives 0.58% (n = 410,000) | AID 652048; in the data active means max activation above about 30%; further: 0% is about no effect
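Agonist-mode cell screen: cells plated at 1500/well and incubated overnight at 37 °C, then exposed to library compounds for 90 min at 37 °C. Detection reagent was added for 30–60 min at room temperature, and luminescence was read.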
D1 agonist = human D1 receptor agonism; HEK293 T-REx D1 cells, calcium flux, agonist mode; activation, % at 2 µM; actives 1% (n = 360,000); AID 504660; in the data active means activation above about 30%; further: 0% is about no effect
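Inducible HEK293 T-REx D1 cells, force-coupled to calcium signalling, were plated at 4000 cells/well with tetracycline and held overnight at 30 C. After no-wash calcium dye loading, compound-evoked calcium rise over 180 s flagged agonists.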
Chronic BCR inh = chronic active BCR signaling inhibition; actives 0.05% (n = 340,000); Potency, µM (top dose mostly 46.1 µM), without a hit: at the top dose activity change, negative = inhibition, actives largely listed as inhibitors; ABC-DLBCL IkBa-CBG/CBR reporter, luminescence ratio, 4 h; active means well fitted inhibition curve with a large enough effect in the signal ratio, with a control signal flat, not every such curve was filed as active; inconclusive means small, poorly fitted or top-dose-only effect, or effect the other way, or a change in a side signal; the % refers to the signal ratio;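 further: potency means the concentration at half of the fitted maximal effect; plate controls were basal doxycycline-induced cells for no effect and cells given 10 µM MG132 for full effect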
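Compounds up to 46 uM were incubated four hours with TMD8 cells whose green CBG68 luciferase is fused to IkappaBalpha; red CBR luminescence normalised the signal, and concentration-effect curves were fitted to fusion, red and ratio data.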
* hit, by the source's call; ! = repeats disagree.

What do the screens show for `COc1cc(C[C@H](C)N)c(OC)cc1C`?
DRD3 agonist: -20

Results for Cc1ccc(Cl)c(O)c1 ?
DRD3 agonist: -13

What do the screens show for `COc1cc(C[C@@H](C)N)c(OC)cc1C`?
DRD3 agonist: -14

How did N#CCN1CCN(c2ccc(C(F)(F)F)cc2)CC1 do in these assays?
DRD3 antagonist: -10; D1 PAM: -9; D1 antag: -50*; DRD3 agonist: -9; D1 agonist: 1; Chronic BCR inh: -1%

How did CSCCC(NS(=O)(=O)c1ccc2c(c1)oc(=O)n2C)C(=O)Nc1ccc(F)c(Cl)c1 (stereo not given) do in these assays?
D1 PAM: 0; D1 antag: -17; DRD3 agonist: -4; D1 agonist: 8; Chronic BCR inh: inconclusive

Results for Cc1[nH]c2ccccc2c1CCNC(=O)c1ccc2c(c1[N+](=O)[O-])C(=O)c1ccccc1C2=O ?
DRD3 antagonist: -85*; D1 PAM: -4; D1 antag: 1; DRD3 agonist: -16; D1 agonist: 4; Chronic BCR inh: inconclusive

What do the screens show for `CC(NCc1cccc(Cl)c1Cl)C(O)c1ccccc1` (stereo not given)?
DRD3 antagonist: -29; D1 PAM: -5; D1 antag: 15; DRD3 agonist: -35; D1 agonist: 1; Chronic BCR inh: inconclusive

How did Oc1cc2c(cc1CN1CCN(c3ccccc3)CC1)CCC2 do in these assays?
DRD3 antagonist: -7; D1 PAM: -7; D1 antag: 9; DRD3 agonist: -2; D1 agonist: 1; Chronic BCR inh: 3%

Results for Cc1nnc2n1-c1sc(Br)cc1C(c1ccccc1Cl)=NC2 ?
DRD3 agonist: 3

Results for OCCN1CCN(c2nc(-c3ccccc3)c3cc(Br)ccc3n2)CC1 ?
DRD3 antagonist: -2; D1 PAM: 44*; D1 antag: 8; DRD3 agonist: -15; D1 agonist: 45*; Chronic BCR inh: inconclusive

How did O=C(Nc1ccc(OC(F)(F)F)cc1)Oc1ccccc1N1CCCCC1 do in these assays?
DRD3 antagonist: 3; D1 PAM: 5; D1 antag: -29; DRD3 agonist: 5; D1 agonist: 12; Chronic BCR inh: inconclusive

How did Cc1cc(C)cc(-n2c(O)c(C=Nc3ccc(N4CCOCC4)cc3)c(=O)[nH]c2=S)c1 do in these assays?
DRD3 antagonist: -5; D1 PAM: 0; D1 antag: -4; DRD3 agonist: -2; D1 agonist: 35*; Chronic BCR inh: 2%

Results for O=C(N=Nc1c(O)[nH]c(=O)[nH]c1=O)C1COc2ccccc2O1 (stereo not given) ?
DRD3 antagonist: 10; D1 PAM: -10; D1 antag: -37*; DRD3 agonist: 2; D1 agonist: 2; Chronic BCR inh: 7%

Results for CN1CCN(CCC(C#N)(c2ccccc2)c2ccccc2)CC1 ?
DRD3 antagonist: -80*; D1 PAM: -1; D1 antag: 4; DRD3 agonist: -1; D1 agonist: 5; Chronic BCR inh: -1%

What do the screens show for `CCCN1CCC[C@@H](c2cccc(O)c2)C1`?
DRD3 antagonist: 12; D1 PAM: -6; D1 antag: -54*; DRD3 agonist: 21; D1 agonist: -2; Chronic BCR inh: -8%

What do the screens show for `Fc1ccc(CCNCc2ccc(Cl)c(Cl)c2)cc1`?
DRD3 antagonist: -72*; D1 PAM: -2; D1 antag: -15; DRD3 agonist: -32; D1 agonist: 10; Chronic BCR inh: 2%

How did Fc1ccc(CN2CCN(c3ccc(Cl)cc3)CC2)cc1 do in these assays?
DRD3 antagonist: -52*; D1 PAM: -6; D1 antag: 3; DRD3 agonist: 0; D1 agonist: 3; Chronic BCR inh: inconclusive

What do the screens show for `COc1ccc(CNCCc2ccc(Cl)cc2)c(OC)c1OC`?
DRD3 antagonist: -5; D1 PAM: 0; D1 antag: -70*; DRD3 agonist: -14; D1 agonist: 20; Chronic BCR inh: -9%

What do the screens show for `Cc1cc(O)c(CN2CCN(c3ccccc3)CC2)cc1C`?
DRD3 antagonist: -65*; D1 PAM: -6; D1 antag: 13; DRD3 agonist: -24; D1 agonist: -2; Chronic BCR inh: 8%

Results for O=C(Nc1ccccc1OC(=O)N1CCCCC1)N1CCCCC1 ?
DRD3 antagonist: 40; D1 PAM: 7; D1 antag: -8; DRD3 agonist: 6; D1 agonist: 2; Chronic BCR inh: 0%

Results for CS(=O)(=O)N1CCCC(C(=O)N2CCC3(CC2)OCCO3)C1 (stereo not given) ?
DRD3 antagonist: 22; D1 PAM: -1; D1 antag: -34*; DRD3 agonist: 1; D1 agonist: 1; Chronic BCR inh: 0%

How did CCN(CC)/[N+]([O-])=N/O do in these assays?
DRD3 agonist: 3

Results for O=[N+]([O-])C(Br)(CO)CO ?
DRD3 agonist: -1

Results for CCN(CC)c1ccc(CNCCc2ccc(F)cc2)cc1 ?
DRD3 antagonist: -4; D1 PAM: 1; D1 antag: 4; DRD3 agonist: -7; D1 agonist: 64*; Chronic BCR inh: inconclusive

What do the screens show for `CNCCCc1ccccc1`?
DRD3 antagonist: 0; D1 PAM: 8; D1 antag: -13; DRD3 agonist: -8; D1 agonist: 3; Chronic BCR inh: 1%

What do the screens show for `COc1cccc(C(=O)CCN[C@@H](C)[C@H](O)c2ccccc2)c1`?
DRD3 agonist: -12

Results for C=C1C(=O)O[C@@H]2C[C@@H](C)[C@H]3C=CC(=O)[C@]3(O)C[C@@H]12 ?
DRD3 antagonist: inconclusive; D1 PAM: -2; D1 antag: 8; DRD3 agonist: 10; D1 agonist: 2; Chronic BCR inh: inconclusive

What do the screens show for `Cc1ccc(CN2C3CCCC2CC(NC(=S)NCc2ccccc2)C3)cc1` (stereo not given)?
DRD3 antagonist: -94*; D1 PAM: 2; D1 antag: -75*; DRD3 agonist: -19; D1 agonist: 34*; Chronic BCR inh: -5%

Results for CC(Cc1ccccc1)NCCn1cnc2c1c(=O)n(C)c(=O)n2C (stereo not given) ?
DRD3 agonist: -21

What do the screens show for `C[C@H]1[C@H]2Cc3ccc(O)cc3[C@]1(C)CCN2CCc1ccccc1`?
DRD3 agonist: -17

Screening results: PubChem BioAssay, National Center for Advancing Translational Sciences (NCATS)
